Bioassay records: PubChem BioAssay, Buhrlage Lab, Dana-Farber Cancer Institute and Novartis Institutes for BioMedical Research (Cambridge, Mass)
USP28 inh: inhibitors of human USP28 deubiquitinase | purified USP28, Ub-rhodamine cleavage fluorescence, 30 min | inhibition, % at 25 µM | 47,000 tested, 3% active | AID 1645857, 2021
USP17 block: inhibitors of human USP17 deubiquitinase; purified USP17, Ub-rhodamine cleavage fluorescence, 3 h; inhibition, % at 50 µM; 47,000 tested, 6.5% active; AID 1645855, 2021
OTUD3 inh: inhibitors of human OTUD3 deubiquitinase | OTU domain-containing protein 3 (Homo sapiens), Q5T2D3 | purified OTUD3, Ub-rhodamine fluorescence, 2 h | inhibition, % at 25 µM | 47,000 tested, 0.7% active
USP30 block: inhibitors of human USP30 deubiquitinase. Ubiquitin carboxyl-terminal hydrolase 30 (Homo sapiens), Q70CQ3. purified USP30, Ub-rhodamine cleavage fluorescence. inhibition, % at 25 µM. 47,000 tested, 5.3% active. AID 1645860, 2021
Of the large screens only hits and unclear results are named; the others gave an inactive call. Only some compounds are listed: those with a hit (about 12% of all), similar ones and a draw of the others. Rule as the data show it: active = inhibition above about 30%; inactive = the rest.

CC(C)C(=O)Nc1ccc(N2CCN(Cc3ccc(F)cc3)C2=O)nc1	USP17 block 62.2
COc1ccccc1CNC(=O)c1ccc2nc(NS(C)(=O)=O)sc2c1	none
COc1cc(=O)c(C(=O)Nc2ccccc2)nn1-c1cccc(F)c1	none
Cn1c(C(=O)NCCc2c[nH]c3ccccc23)cc2sccc21	USP28 inh 39
Cc1ccc(CNC(=O)c2cc3occc3c(Nc3ccccc3)n2)cc1	USP17 block 49
CN(CC(=O)Nc1cccc(F)c1)Cc1nc2ccccc2c(=O)[nH]1	none (no result: USP28 inh, USP30 block)
COc1ccc(C(=O)NC(C)c2nnc(SCC(=O)N3CCOCC3)n2C)cc1 (stereo unspecified)	none
Cc1nn(-c2ccccc2)c2c1[C@@H](c1ccc3c(c1)OCCO3)[C@H](NC(=O)c1ccccc1)C(=O)N2	none
CCOC(=O)N1CCN(c2cc(C(C)C)nc3nc(-c4cccnc4)nn23)CC1	USP30 block 33
COc1ccc(-c2nc(CNS(=O)(=O)c3ccc(OC)c(C)c3)cs2)cc1	USP17 block 38
CC(OC(=O)c1ccc2ncsc2c1)C(=O)Nc1ccc2c(c1)OCO2 (stereo unspecified)	none
O=c1c2[nH]c3ccc(F)cc3c2ncn1Cc1ccc2c(c1)OCO2	none
CC(C)N1CCn2c(nc3cc(NC(=O)c4cccnc4)ccc32)C1	USP17 block 34
COc1ccccc1CNC(=O)c1cc(-c2ccccn2)n[nH]1	none (no result: USP17 block)
COc1ccccc1NC(=O)COc1cc(C)nc(-c2ccc(C)cc2)n1	USP17 block 56, USP30 block 62
Cc1nnc(-c2coc(S(=O)(=O)N3CCN(c4ccccc4C)CC3)c2)o1	none
CCOc1cccc(-c2noc(-c3nn(-c4cccc(C)c4)ccc3=O)n2)c1	none
O=C(NC1CC1)c1cc(-c2cccnc2)n(-c2ccccc2)n1	USP30 block 31
Cc1ccc(S(=O)(=O)N(C)c2ccc(OCC(=O)Nc3ccc4c(c3)OCO4)cc2)cc1	none
COc1ccc(C(=O)NCCS(=O)(=O)N2CCN(c3ccccc3)CC2)cc1	USP17 block 40.5
O=C(Nc1ccccc1)N1CCCN(c2c(Cl)cncc2Cl)CC1	USP30 block 32
COc1ccc(-n2nnc(C(=O)Nc3nc(C)c(C)s3)n2)cc1	USP28 inh 42, USP17 block 48, USP30 block 34
NC(=S)N=Nc1c(O)[nH]c2ccc(Br)cc12	USP30 block 34
COc1ccc(-c2c(C)c(-c3ccccc3)nc(N)c2C#N)cc1	none
Cc1ccc(CSC2=NS(=O)(=O)c3ccccc3N2)cc1	USP28 inh 57
CCOc1ccc(CCNC(=O)c2cc3c(s2)CS(=O)(=O)C3)cc1OCC	USP28 inh 39 (no result: USP17 block)
Cc1ccc(C2N=C(N3CCOCC3)Nc3nc(C)cc(=O)n32)cc1 (stereo unspecified)	none
COc1ccc2c(c1)c1ncn(CCN3CCCC3)c(=O)c1n2C	none
COCCCNC(=O)C1CCCN(c2nc3cccnc3n(Cc3ccccc3)c2=O)C1 (stereo unspecified)	none
COc1ccc(C(=O)Nc2ccc(O)cc2C(=O)O)cc1OC	USP30 block 32
Cc1ccc(-n2cc(C(=O)N3CCN(c4ccccc4)CC3)nn2)cc1	USP17 block 40, USP30 block 44
CCCc1nc2sc3c(NCCCN4CCOCC4)ncnc3c2c2c1CCC2	USP28 inh 84
COc1ccc2occ(-c3ccc4c(c3)OCCO4)c(=O)c2c1	USP30 block 32.7
Cc1cccc(N2CCN(CCNC(=O)c3cc4c(s3)CS(=O)(=O)C4)CC2)c1C	USP28 inh 40
CCOC(=O)c1cc2c(ccn2-c2ccc(F)cc2)n1CC(=O)N1CCN(C(=O)c2ccco2)CC1	USP17 block 36.5, USP30 block 44.8
Cc1ccc(CCNC(=O)c2nn(C34CC5CC(CC(C5)C3)C4)cc2[N+](=O)[O-])cc1	USP30 block 47
CCn1c(=O)[nH]c2ccc(Br)cc2c1=O	none
COC(=O)c1ccc2c(=O)n(CCCCCC(=O)NCCc3ccccc3Cl)c(=O)[nH]c2c1	none
CCOc1ccc(NC(=O)Cn2c(=O)n(CCC(=O)NCc3ccco3)c(=O)c3ccccc32)cc1	USP17 block 71
Cc1cc2cc(CNC(=O)c3ccccc3[N+](=O)[O-])ccc2[nH]1	USP17 block 39.0
Cc1ccc(C)c(CN2C(=O)COc3ccc(C(=O)c4ccccc4C(=O)O)cc32)c1	USP30 block 36
CCn1c(CNc2ccc(C)cc2)nnc1SCC(=O)Nc1ccccc1F	none
CCC(NS(=O)(=O)c1ccc(S(=O)(=O)N2CCOCC2)cc1)C12CC3CC(CC(C3)C1)C2 (stereo unspecified)	USP30 block 33
CC1=CCC2C3(C)C=CC(=O)C(C)(C)C3CCC2(C)C12Cc1c(c(C)c(C)oc1=O)O2 (stereo unspecified)	none
CCOC(=O)c1cc2c(ccn2C)n1CC(=O)N(Cc1ccc(Cl)cc1)c1ccccc1	USP17 block 43
CNc1nc2c(c(=O)n1-c1ccccc1)CN(S(=O)(=O)c1c(C)nn(C)c1Cl)CC2	none
Cc1ccc(C(=O)OCC(=O)N(C2CCCCC2)C2CCCCC2)cc1	none
Cc1ccc(-n2ncc(C(=O)NCc3cccnc3)c2C2CCNCC2)cc1	none
CC1CCCCC1NCC(=O)NC(c1ccccc1)c1ccccc1 (stereo unspecified)	USP30 block 32
CCn1cc2nc(SCC(=O)NC3CCCC3)n(Cc3ccc(OC)cc3)c(=O)c2n1	none
COc1ccc(NC(=O)COC(=O)Cn2cnc3ccccc32)cc1OC	none
NC(=O)c1nc(C2CCCCC2)nc2c1[nH]c(=O)n2-c1ccccc1	none
c1ccc(-c2nnn3c2nc(NCC2CCCO2)c2ccccc23)cc1 (stereo unspecified)	none
CNc1nc(C2CCNCC2)nc2c1CN(S(=O)(=O)c1ccccc1)CC2	none
O=C(Nc1ccc(F)c(F)c1)c1cnc(N2CCOCC2)nc1	none
CCOC(=O)C1CCN(C(=O)c2ccc3c(c2)NC(=O)C(CS(=O)(=O)Cc2ccccc2Cl)N3)CC1 (stereo unspecified)	none
CCCc1cc(N2CCC(C3CCCCCN3C(C)=O)CC2)n2ncnc2n1 (stereo unspecified)	none
COc1ccc(Nc2nc(NCc3ccccc3)c3nccnc3n2)cc1	USP28 inh 36.9
COc1ccc(NC(=O)C2[C@@H]3C(=O)N(C4CCCCC4)C(=O)[C@@H]3[C@H]3c4ccccc4C=CN23)cc1 (stereo partly specified)	USP17 block 60
COc1ccc(OC)c2c(C)cc(N3CCN(S(=O)(=O)c4ccc5c(c4)CCCN5S(C)(=O)=O)CC3)nc12	USP28 inh 44, USP17 block 98, USP30 block 38
COCCN1C(=O)CC[C@@]2(C(=O)Nc3ccccn3)CCCC[C@@H]12	none
Cc1cc2cc(CNC(=O)Cc3cccc4ccccc34)ccc2[nH]1	USP17 block 40
CCCCCn1c(SCC(=O)CC(=O)OCC)nc2cc(C(=O)NCc3ccco3)ccc2c1=O	USP17 block 34
